Screening data deposited in PubChem by The Scripps Research Institute Molecular Screening Center.
Rows were chosen to be rich in hits. Some 4.1% of all compounds tested hit in one or more screens of this group.
hgDAF-12 ag: hgDAF-12 agonism, primary luciferase screen; activation, % at 6.8 µM; AID 687014; actives 1.8% (n = 370,000); HEK293 GAL4-hgDAF12 UAS-luciferase reporter, agonist luminescence; normalized to butyrate control;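 active means activation above a cutoff set at the mean of all screened compounds plus 3 SD, cut at about 10% in these data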;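 further: 0% = DMSO wells and 100% = sodium butyrate wells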
hcDAF12 agonist: activators of H. contortus DAF-12 nuclear receptor | actives 1.4% (n = 370,000) | AID 652067 | HEK293 hcDAF-12 lit1-tk-luc reporter, luminescence; 0% DMSO, 100% Δ7-dafachronic acid | activation, % at 6.8 µM;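 active means activation above the mean of all tested compounds plus 3 SD, cut at about 5.5% in these data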;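 further: 100% = response to 3 µM Δ7-dafachronic acid high control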
DAX1 inh-1: NR0B1 (DAX1) inhibition | HEK293 Gal4-DAX1 luciferase reporter, luminescence | AID 504766 | actives 0.99% (n = 340,000) | inhibition, % at 6.75 µM | P51843;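 active means inhibition above the mean over all tested compounds plus 3 SD, cut at about 4.2% in these data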;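 further: 0% = DAX1-transfected cells with DMSO and 100% = empty-vector control cells with DMSO; inhibition shows as a rise in luminescence from relieved DAX1 repression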
DAX1 inh-2: DAX1 (NR0B1) inhibition, primary screen | actives 1.1% (n = 370,000) | HEK293T StAR-luciferase reporter, SF-1/DAX-1 repression relief | inhibition, % at 6.8 µM;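 active means inhibition above the mean over all tested compounds plus 3 SD, cut at about 3.6% in these data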;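 further: 0% = DAX-1 cells with DMSO and 100% = cells lacking DAX-1 with DMSO; higher inhibition means more luminescence from relief of DAX-1 repression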
ssDAF12 agonist: S. stercoralis DAF-12 activation, primary screen; HEK293 ssDAF-12/GRIP1 lit1-tk-luc reporter, luminescence; % of 3 µM dafachronic acid response; activation, % at 6.8 µM; actives 1% (n = 370,000); AID 652126;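 active means activation above the mean over all tested compounds plus 3 SD, cut at about 0.9% in these data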;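 further: 0% = DMSO-only wells and 100% = 3 µM delta7-dafachronic acid wells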
LXRb hcDAF ctr: counter-screen for hcDAF-12 agonists: agonists of human LXR-beta. shares compounds with hcDAF12 agonist. HEK293 Gal4-LXR tk-luc reporter, luminescence, 24 h; normalized: DMSO 0%, positive control 100%. activation, % at 6.8 µM. 3,400 tested, under 10 active. AID 743027;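 active means mean percent activation of the reporter above a cutoff set as the average over tested compounds plus their standard deviation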
Target sequence (P55055 whole entry, looked up, the tested form may be a part): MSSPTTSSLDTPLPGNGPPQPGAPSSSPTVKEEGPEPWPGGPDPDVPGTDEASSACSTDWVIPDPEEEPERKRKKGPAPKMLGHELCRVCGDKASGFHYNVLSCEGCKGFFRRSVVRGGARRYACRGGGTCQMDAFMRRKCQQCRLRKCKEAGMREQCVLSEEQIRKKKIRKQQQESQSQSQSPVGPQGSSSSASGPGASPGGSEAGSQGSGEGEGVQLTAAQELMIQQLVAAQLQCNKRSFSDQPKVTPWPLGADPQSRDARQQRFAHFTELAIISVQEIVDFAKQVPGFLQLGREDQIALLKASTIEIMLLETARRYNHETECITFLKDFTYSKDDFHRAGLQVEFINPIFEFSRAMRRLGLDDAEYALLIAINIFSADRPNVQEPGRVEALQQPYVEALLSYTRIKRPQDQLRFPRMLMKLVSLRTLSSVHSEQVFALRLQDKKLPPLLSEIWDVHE
hcDAF12 conf: confirmation of H. contortus DAF-12 agonists | shares compounds with hcDAF12 agonist | HEK293 hcDAF-12 lit1-tk-luc reporter, luminescence; % of Δ7-dafachronic acid response | activation, % at 6.8 µM | actives 61% (n = 3,400) | AID 743032;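 active means mean activation across triplicate tests above the threshold derived from the earlier primary screen, cut at about 5.5% in these data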;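 further: 0% = DMSO only wells and 100% = 3 µM Δ7-dafachronic acid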
An asterisk follows results filed as active; · = no result shown.

SMILES	hgDAF-12 ag	hcDAF12 agonist	DAX1 inh-1	DAX1 inh-2	ssDAF12 agonist	LXRb hcDAF ctr	hcDAF12 conf
Cc1ccc(OCC(=O)O/N=C(\N)c2ccccn2)cc1C	7	3	·	2	-1	·	·
COC(=O)/C=C(\C)N=Nc1c(O)[nH]c2ccccc12	1	7.3*	1	0	0	0	6.8*
O=C(CSc1nnc(-c2ccccc2O)o1)N1CCOCC1	6	11*	2	1	1	0	2
Cc1c(C2N3CC4(C)CN2CC(C)(C3)C4=O)c2ccccc2n1C (centres undefined)	1	-1	0	0	-1	·	·
CC(C)CN1C(=O)C[C@]2(C(=O)N(C)c3ccc(NC(=O)C(C)(C)C)cc32)C1c1ccccc1 (some centres undefined)	-1	-2	·	-1	-1	·	·
CN(C)c1ccc(-c2cc3ccccc3c(=O)o2)cc1	20*	9.5*	2	3	1.7*	2	16*
O=C(c1ccc(-c2nc3ccccc3s2)s1)N1CCOCC1	-4	0	·	2	-2	·	·
CCn1c(SCC(=O)NCCc2ccccc2)nc2c([nH]c3ccccc32)c1=O	4	7.2*	0	1	0	0	6.7*
COc1cc(SC)ccc1C(=O)Nc1ccccc1	9	7.7*	2	2	0	1	8.3*
CCCC(=O)Nc1ccc(-c2nc3cc(C)ccc3o2)cc1	13*	12*	0	3.9*	1.7*	1	8.4*
CC(=O)c1ccc(N2Cc3ccccc3C2=NC(=O)c2cccs2)cc1	12*	6.6*	0	4	0	0	4
COc1ccc(-c2noc(C3CCCN(C(=O)c4ccc(C)cc4)C3)n2)cc1 (centres undefined)	0	-2	0	0	-2	·	·
O=C(O)c1ccc(-c2nc(-c3cccc(C(F)(F)F)c3)cs2)cc1	0	0	1	0	-2	·	·
c1ccc(COc2ccc(OCCCN3CCCC3)cc2)cc1	8	7.3*	0	4.4*	0	1	9.4*
Cc1ccc2cn[nH]c2c1N	3	6.9*	0	-1	1	0	4
CC(C)(C)c1ccc(S(=O)(=O)N2CCC(c3cn4ccccc4n3)CC2)cc1	3	-2	·	-1	0	·	·
Nc1nc2n(n1)C(c1cccs1)CC(c1ccccc1)N2 (centres undefined)	-1	-2	-1	0	-2	·	·
Cn1c(=O)c(C(=O)CN2CCc3ccccc32)c(N)n(Cc2ccccc2)c1=O	4	8.0*	1	0	1	0	2
COc1ccc(CCNC(=O)c2cnccn2)cc1	-1	1	0	1	-2	·	·
COC(=O)[C@H](C(C)C)N(CCc1cn(Cc2ccc(C)cc2)nn1)S(=O)(=O)c1ccccc1Br	-1	-4	·	-2	-1	·	·
O=C(Nc1ccc2[nH]ccc2c1)c1ccccc1	12*	9.2*	-2	3	1	2	9.5*
N#C/C(=C/c1ccc(N2CCOCC2)o1)c1nc2ccccc2[nH]1	2	6.8*	3	2	1	2	8.1*
Cc1ccccc1-c1ccc(C(=O)Nc2cccc(F)c2)o1	8	7.3*	2	0	0	0	5.7*
CCn1nc(C)c(CN2CCc3c([nH]c4ccccc34)C2c2ccc(F)c(OC)c2)c1C (centres undefined)	-1	0	1	0	-1	·	·
O=C1NC(=O)C2(N1)C(=O)c1cccc3cccc2c13 (centres undefined)	3	2	2	0	0	·	·
SMILES	hgDAF-12 ag	hcDAF12 agonist	DAX1 inh-1	DAX1 inh-2	ssDAF12 agonist	LXRb hcDAF ctr	hcDAF12 conf
Cc1nnc(NC(=O)c2ccc3ccccc3n2)s1	5	7.6*	2	4.3*	0	1	9.1*
c1ccc(N2CCN(Cc3ccc4c(c3)OCO4)CC2)nc1	-1	3	·	0	0	·	·
Cc1cccc(NC(=O)c2c(O)c3ccccc3n(C)c2=O)c1	5	7.5*	1	1	1.1*	1	12*
O=C(O)CCCC(=O)Nc1ccc(OCc2nc3ccccc3s2)cc1	10	4	0	1	1	·	·
C=CCN(C(=O)CSC1=NC(=O)CN1C(C)=O)c1nc(C)c(-c2ccccc2)s1	5	0	0	1	0	·	·
Cc1cc(NC(=O)COC(=O)C2COc3ccccc3O2)no1 (centres undefined)	0	-1	-1	-1	-2	·	·
COC(=O)[C@]12C[C@H](CC(=O)N3CCN(C(=O)c4ccco4)CC3)C(=O)N(CCC3=CCCCC3)C1=C[C@H](C(C)(C)C)O[C@@H]2C	1	1	·	1	-1	·	·
CC(C)c1ccc(NC(=O)COc2nncc3ccccc23)cc1	-3	0	-1	0	-1	·	·
Cc1ccc(-c2nc3c(c(SCC(=O)N4CCOCC4)n2)COC(C)(C)C3)cc1	1	0	0	-1	-1	·	·
CCOC(=O)[C@@]12CCCC3=C1N(CCC3)C(=O)[C@H]2CC(=O)NCc1cccs1	-1	0	·	-1	-1	·	·
Cc1cc(/C=C2\SC(N)=NC2=O)c(C)n1-c1ccc(F)cc1	0	0	0	0	0	·	·
COc1ccc(Cl)cc1NC(=O)c1cc(C2CC2)on1	3	7.6*	·	·	-1	0	5
O=C(O)Cc1ccc(N=Nc2c(O)c(C(=O)O)cc3ccccc23)cc1	10	6.8*	1	0	0	0	1
COc1ccc2c(C(=O)c3ccc(Cl)cc3)n(CCCC(N)=O)[n+]([O-])c2c1	0	6.9*	1	0	0	0	4
COCC1CCN(C(=O)c2ccc3oc(C(C)C)nc3c2)C1 (centres undefined)	2	1	3	1	-1	·	·
CCCCNC(=O)C[C@H]1C[C@@]2(C(=O)OC)C(=C[C@H](C(C)C)O[C@@H]2C2CC2)N(CCC2=CCCCC2)C1=O	2	0	·	1	-1	·	·
CCn1cc(Cl)c(C(=O)N2N=C3/C(=C/c4cccs4)CCCC3C2c2cccs2)n1 (centres undefined)	2	6.6*	0	-1	-1	0	5
Cc1nc(-c2ccc3c(c2)OCO3)cs1	3	5	0	0	0	·	·
O=C(O)CSCC(=O)N1N=C2/C(=C/c3ccccc3)CCCC2C1c1ccccc1 (centres undefined)	1	2	-1	0	0	·	·
Cc1occc1C(=O)N/N=C/C(Br)=C\c1ccccc1	11*	8.8*	4	2	1	2	4
